From PubChem BioAssay (NCI)
About 83,000 compounds went through this panel and 20% of them were active in at least one assay; those are over-represented in the sample as a whole.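 Interpretation: 100, growth as untreated; towards 0, rising growth inhibition; 0, no net growth; 0 to -100, cell death. Compounds scoring below 10 were considered active.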 Values without a mark were called inactive. Activity calls are given as the source filed them.

tested on: HOP-62 NSCLC; assay: NCI-60 one-dose screen, 48 h (100 = growth as untreated, 0 = no growth, -100 = all killed); conditions: 10 µM unless noted

Structure (SMILES) | growth
CCn1cc(C(=O)N/N=C/c2ccc(Br)cc2)c(=O)c2cc(F)c(N3CCNC(C)C3)c(F)c21 (stereo not given) | 88.8%
CCSC1=CC(=O)c2ccccc2C1=O | 76.8%
N#Cc1c(NC(=O)c2cccs2)[n+]([O-])c2ccc(Cl)cc2[n+]1[O-] | 95.7%
O=C(c1ccc(Cl)cc1Cl)N1c2ccccc2Sc2ccccc21 | 64.7%
CN(C)c1ccc(/C=C/C(=O)c2ccc(Nc3nc(Nc4ccc(F)cc4)nc(Nc4ccc(Cl)cc4)n3)cc2)cc1 | 78.3%
CCN1C(=O)N(CC)C2C1NN=c1s/c(=C3\C(=O)N(CCc4ccccc4)c4ccccc43)c(=O)n12 (stereo not given) | 24.4%
Cn1c(/C=C/[N+](=O)[O-])cc2ccccc21 | 76.7%
CCN(CCO)CC(C)Nc1ccc([N+](=O)[O-])c2sc3ccccc3c(=O)c12 (stereo not given) | 36.9%
CCOC(=O)C1CCN(c2ccc(N3C[C@@H](CNCc4ccc(C(=N)N)cc4)OC3=O)cc2)CC1 | 97.5%
CC1=NN(c2ccc(Cl)cc2)CC1(C)N=O (stereo not given) | 95.8%
CCN1C(=O)N(CC)C2C1NN=c1s/c(=C\c3ccccc3Br)c(=O)n12 (stereo not given) | 40%
Cc1cc(N2CCN(C)CC2)nc(NCc2cc(Nc3ccnc4cc(Cl)ccc34)ccc2F)n1 | -14.2% (active)
c1ccc2cc(Cn3c[n+](Cc4ccc5ccccc5c4)c4ccccc43)ccc2c1 | 3.98% (active)
Cc1ccc2[nH]c(-c3ccc(S(C)(=O)=O)cc3)c(/C=N/N=C(N)N)c2c1 | 58.3%
COc1ccc(-c2cc(C(=O)N3N=C(c4ccc(N)cc4)CC3c3ccccc3)c3ccccc3n2)cc1 (stereo not given) | 30.6%
COc1cccc(/C=C/C(=O)c2cc3c(N)c(C(=O)Nc4cccc(Cl)c4C)sc3nc2C)c1 | -24.1% (active)
O=C(CBr)CN1C(=O)c2ccccc2C1=O | 97.9%
C=C(CN1CC=CCC1)[C@@H]1CC[C@]2(CO)CC[C@]3(C)[C@H](CC[C@@H]4[C@@]5(C)CC[C@H](O)C(C)(C)[C@@H]5CC[C@]43C)[C@@H]12 | 104%
N=C(N)c1ccc(-c2ccc(-c3ccc(Cl)cc3)o2)o1 | 52.4%
CC(O)c1ncc(/C=C2\SC(=S)N(Cc3ccccc3)C2=O)s1 (stereo not given) | 104%
O=C(/C=C\c1ccco1)/C=C/c1ccco1 | 98.1%
CCCCNC1=C(OCC)C(=O)c2ccccc2C1=O | 125%
C#CC#CC#CC#CC#CC#CC#CC#CC[C@H]1OC[C@H](COC(=O)O[C@@H](C(=O)O[C@H]2C[C@@]3(O)[C@@H](OC(=O)c4ccccc4)[C@@H]4[C@]5(OC(C)=O)CO[C@@H]5C[C@H](O)[C@@]4(C)C(=O)[C@H](OC(C)=O)C(=C2C)C3(C)C)[C@@H](NC(=O)c2ccccc2)c2ccccc2)O1 | 68.9%
CCn1c2ccc(O)cc2c2c(C)c3c[n+](C(C)C)ccc3c(C)c21 | 43%
C=CCOC(=O)C1=C(C)NC(=O)NC1c1c(Cl)n(C)c2ccccc12 (stereo not given) | 92.9%

tested on: NCI-H460 lung; assay: as above; conditions: 10 µM unless noted

Structure (SMILES) | growth
O=C(O)C1CN(c2cccc(Cl)c2)N(c2cccc(Cl)c2)C1=O (stereo not given) | 102%
COc1ccc2c(c1)c(-c1ccc(-c3cn(C)c4ccc(OC)cc34)[nH]1)cn2C | 30.1%
CCN1CCN(CC(=O)Nc2nc3ccc(NCc4ccc(Br)cc4)cc3s2)CC1 | 26.3%
CC(C)c1ccc(-n2c(=S)[nH]c3sc4c(c3c2=O)CCC(=O)C4)cc1 | 30.3%
Cc1nc2sc(C(=O)Nc3cccc(Cl)c3)c(N)c2cc1C(O)c1ccccc1 (stereo not given) | 6.05% (active)
Cc1cscc(C)c1=S | 48.7%
COc1ccc(C2=NN(C(=O)c3cc(OC)c(OC)c(OC)c3)C(c3ccc(N(C)C)cc3)C2)cc1 (stereo not given) | 3.74% (active)
CN(C)c1ccc(/C=C2/C=C(c3ccccc3)OC2=O)cc1 | 103%
CN1CCN(c2ccc3c(c2)nc(NNC(=O)c2cnccn2)c2cccn23)CC1 | 9.73% (active)
CN(CCC#N)c1ccc(/C=C2\NC(=O)NC2=O)cc1 | 98.4%
COc1ccc(C(c2cc(OC)c(OC)c(OC)c2)N2CCCC2)cc1 (stereo not given) | 84.3%
O=C(/C=C/c1ccc(Br)cc1)c1ccc(-n2cc(CN3CCN(c4cc5c(cc4F)c(=O)c(C(=O)O)cn5C4CC4)CC3)nn2)cc1 | 85.8%
CCOC(=O)n1cc(-c2nonc2-c2cn(C)c3ccccc23)c2ccccc21 | 14.5%
CCOC(=O)c1n[nH]n2c1nc(=O)c1cnn(C)c12 | 103%
C#CC#CC#CC#CC#CC#CC#CC#CCC1OCC(COC(=O)O[C@@H](C(=O)O[C@H]2C[C@@]3(O)[C@@H](OC(=O)c4ccccc4)[C@@H]4[C@]5(OC(C)=O)CO[C@@H]5C[C@H](O)[C@@]4(C)C(=O)[C@H](OC(C)=O)C(=C2C)C3(C)C)[C@@H](NC(=O)c2ccccc2)c2ccccc2)O1 (stereo not given in full) | 5.88% (active)
CCn1cc(C(=O)N/N=C/c2ccc(Br)cc2)c(=O)c2cc(F)c(N3CCNC(C)C3)c(F)c21 (stereo not given) | -50.8% (active)
CCSC1=CC(=O)c2ccccc2C1=O | 112%
N#Cc1c(NC(=O)c2cccs2)[n+]([O-])c2ccc(Cl)cc2[n+]1[O-] | 113%
O=C(c1ccc(Cl)cc1Cl)N1c2ccccc2Sc2ccccc21 | 18.3%
CN(C)c1ccc(/C=C/C(=O)c2ccc(Nc3nc(Nc4ccc(F)cc4)nc(Nc4ccc(Cl)cc4)n3)cc2)cc1 | 62.7%

Structure (SMILES) | growth
CCN1C(=O)N(CC)C2C1NN=c1s/c(=C3\C(=O)N(CCc4ccccc4)c4ccccc43)c(=O)n12 (stereo not given) | 1.95% (active)
Cn1c(/C=C/[N+](=O)[O-])cc2ccccc21 | 62.7%
CCN(CCO)CC(C)Nc1ccc([N+](=O)[O-])c2sc3ccccc3c(=O)c12 (stereo not given) | 9.73% (active)
CCOC(=O)C1CCN(c2ccc(N3C[C@@H](CNCc4ccc(C(=N)N)cc4)OC3=O)cc2)CC1 | 103%
CC1=NN(c2ccc(Cl)cc2)CC1(C)N=O (stereo not given) | 95.9%
CCN1C(=O)N(CC)C2C1NN=c1s/c(=C\c3ccccc3Br)c(=O)n12 (stereo not given) | 3.66% (active)
Cc1cc(N2CCN(C)CC2)nc(NCc2cc(Nc3ccnc4cc(Cl)ccc34)ccc2F)n1 | -54.3% (active)
c1ccc2cc(Cn3c[n+](Cc4ccc5ccccc5c4)c4ccccc43)ccc2c1 | -34.2% (active)
Cc1ccc2[nH]c(-c3ccc(S(C)(=O)=O)cc3)c(/C=N/N=C(N)N)c2c1 | 37.9%
COc1ccc(-c2cc(C(=O)N3N=C(c4ccc(N)cc4)CC3c3ccccc3)c3ccccc3n2)cc1 (stereo not given) | 18.2%
COc1cccc(/C=C/C(=O)c2cc3c(N)c(C(=O)Nc4cccc(Cl)c4C)sc3nc2C)c1 | -23.5% (active)
O=C(CBr)CN1C(=O)c2ccccc2C1=O | 108%
C=C(CN1CC=CCC1)[C@@H]1CC[C@]2(CO)CC[C@]3(C)[C@H](CC[C@@H]4[C@@]5(C)CC[C@H](O)C(C)(C)[C@@H]5CC[C@]43C)[C@@H]12 | 96.2%
N=C(N)c1ccc(-c2ccc(-c3ccc(Cl)cc3)o2)o1 | -72.3% (active)
CC(O)c1ncc(/C=C2\SC(=S)N(Cc3ccccc3)C2=O)s1 (stereo not given) | 104%
O=C(/C=C\c1ccco1)/C=C/c1ccco1 | 116%
CCCCNC1=C(OCC)C(=O)c2ccccc2C1=O | 92.6%
C#CC#CC#CC#CC#CC#CC#CC#CC[C@H]1OC[C@H](COC(=O)O[C@@H](C(=O)O[C@H]2C[C@@]3(O)[C@@H](OC(=O)c4ccccc4)[C@@H]4[C@]5(OC(C)=O)CO[C@@H]5C[C@H](O)[C@@]4(C)C(=O)[C@H](OC(C)=O)C(=C2C)C3(C)C)[C@@H](NC(=O)c2ccccc2)c2ccccc2)O1 | 18.8%
CCn1c2ccc(O)cc2c2c(C)c3c[n+](C(C)C)ccc3c(C)c21 | 9.02% (active)
C=CCOC(=O)C1=C(C)NC(=O)NC1c1c(Cl)n(C)c2ccccc12 (stereo not given) | 106%
